These results are taken from the supplement of paper PMC8728848.

The entries come from a sample that favours the strongest signals as a whole.

What all share (experiment): glycan array binding signal (z-score within array); higher = stronger binding
Settings in all cases: glycan notation: IUPAC condensed, linker removed

In assay [1] the target is Fuc(a1-2)[Gal(a1-3)]Gal(b1-4)Glc. The essentials: (§1)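 Arrays were curated from the Consortium for Functional Glycomics database, 3228 in total, and kept only where the protein sequence was available. Binding is expressed as a within-array Z-score. This score was averaged across arrays of the same protein sequence at different concentrations or buffers and across linkers, and negative values can be read as non-binding.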

The target of assay [2] is Fuc(a1-3)[Gal(b1-4)]GlcNAc. Put shortly: as §1
In assay [3] the target is Gal(a1-6)Glc. Put shortly:
as §1

The target in assay [4] is Gal(b1-3)Gal. The essentials:
as §1

Assay [5] deals with Gal(b1-3)GalNAc(b1-3)Gal(b1-4)GlcNAc. The essentials:
as §1

For assay [6], the target named is Gal(b1-3)GalNAc(b1-4)[Neu5Ac(a2-3)]Gal(b1-4)Glc. The essentials:
as §1

Assay [7] addresses Gal(b1-4)GlcNAc(b1-6)[Gal(b1-3)]GalNAc. The essentials: as §1
Assay [8] has as its target Gal3S(b1-3)GalNAc. The essentials: as §1
The target in assay [9] is Gal3S(b1-4)Glc. The essentials: as §1
The target of assay [10] is Gal3S(b1-4)Glc6S. The essentials: as §1
Assay [11] has as its target GalNAc(b1-3)Gal(a1-4)Gal(b1-4)GlcNAc. Put shortly:
as §1

Assay [12] has as its target GalNAc(b1-4)GlcNAc. Put shortly: as §1
Assay [13] deals with Man(a1-2)Man(a1-3)[Man(a1-3)[Man(a1-6)]Man(a1-6)]Man(b1-4)GlcNAc(b1-4)GlcNAc. Put shortly:
as §1

For assay [14], the target named is Man(a1-3)[Man(a1-6)]Man(a1-6)[Man(a1-3)]Man(b1-4)GlcNAc(b1-4)GlcNAc. The essentials: as §1
Assay [15] has as its target Neu5Ac(a2-3)Gal(b1-3)GalNAc(b1-3)Gal(a1-4)Gal(b1-4)Glc. Put shortly:
as §1

The target of assay [16] is Neu5Ac(a2-3)Gal(b1-3)[Neu5Ac(a2-6)]GalNAc. Put shortly:
as §1

For assay [17], the target named is Neu5Ac(a2-3)Gal(b1-4)Glc. The essentials:
as §1

For assay [18], the target named is Neu5Ac(a2-3)Gal(b1-4)GlcNAc6S. The essentials:
as §1

The target of assay [19] is Neu5Ac(a2-3)GalNAc. The essentials: as §1
Assay [20] concerns the target Neu5Ac9Ac(a2-6)Gal(b1-4)GlcNAc. The essentials:
as §1

Assay [21] deals with Fuc(a1-3)GlcNAc. The essentials: as §1
Assay [22] deals with Fuc(a1-3)[GalNAc(b1-4)]GlcNAc. The essentials:
as §1

Assay [23] deals with Gal(a1-3)GalNAc. Put shortly: as §1
The target of assay [24] is Gal(b1-3)GalNAc. Put shortly: as §1
For assay [25], the target named is Gal(b1-3)GlcNAc(b1-3)Gal(b1-4)GlcNAc. Put shortly: as §1
Assay [26] concerns the target Gal(b1-3)[Fuc(a1-4)]GlcNAc. Put shortly:
as §1

Assay [27] addresses Gal6S(b1-4)GlcNAc. The essentials: as §1
Assay [28] deals with GalNAc(b1-4)GlcNAc(b1-2)Man(a1-3)[GalNAc(b1-4)GlcNAc(b1-2)Man(a1-6)]Man(b1-4)GlcNAc(b1-4)GlcNAc. The essentials: as §1
In assay [29] the target is GlcA(b1-6)Gal. The essentials:
as §1

In assay [30] the target is GlcNAc(a1-4)Gal(b1-4)GlcNAc(b1-3)Gal(b1-4)Glc. Put shortly:
as §1

Assay [31] addresses GlcNAc(b1-2)Man(a1-3)[GlcNAc(b1-2)Man(a1-6)]Man(b1-4)GlcNAc(b1-4)[Fuc(a1-6)]GlcNAc. Put shortly: as §1
Assay [32] concerns the target GlcNAc(b1-3)Gal(b1-4)GlcNAc(b1-3)Gal(b1-4)GlcNAc. Put shortly: as §1
The target in assay [33] is GlcNAc(b1-4)GlcNAc(b1-4)GlcNAc(b1-4)GlcNAc(b1-4)GlcNAc. The essentials:
as §1

Assay [34] has as its target Kdn(a2-3)Gal(b1-3)GalNAc. The essentials:
as §1

Assay [35] deals with Man(a1-2)Man(a1-3)[Man(a1-2)Man(a1-6)]Man(a1-6)[Man(a1-2)Man(a1-2)Man(a1-3)]Man(b1-4)GlcNAc(b1-4)GlcNAc. Put shortly:
as §1

The target in assay [36] is Man(a1-3)[Man(a1-6)]Man. Put shortly: as §1
For assay [37], the target named is Neu5Ac(a2-3)Gal(b1-3)[Fuc(a1-4)]GlcNAc(b1-3)Gal(b1-3)[Fuc(a1-4)]GlcNAc. The essentials: as §1
Assay [38] concerns the target Neu5Ac(a2-3)Gal(b1-4)GlcNAc(b1-2)Man(a1-3)[Neu5Ac(a2-6)Gal(b1-4)GlcNAc(b1-2)Man(a1-6)]Man(b1-4)GlcNAc(b1-4)GlcNAc. Put shortly:
as §1

Assay [39] addresses Neu5Ac(a2-3)Gal(b1-4)GlcNAc(b1-3)Gal(b1-4)GlcNAc. Put shortly:
as §1

For assay [40], the target named is Neu5Ac(a2-3)Gal(b1-4)[Fuc(a1-3)]GlcNAc(b1-6)[Neu5Ac(a2-3)Gal(b1-3)]GalNAc. Put shortly:
as §1

The target in assay [41] is Neu5Ac(a2-3)Gal6S(b1-4)GlcNAc. The essentials: as §1
For assay [42], the target named is Neu5Ac(a2-6)Gal(b1-4)GlcNAc(b1-2)Man(a1-6)Man(b1-4)GlcNAc(b1-4)GlcNAc. Put shortly:
as §1

The target in assay [43] is Neu5Ac(a2-8)Neu5Ac(a2-3)[GalNAc(b1-4)]Gal(b1-4)Glc. Put shortly:
as §1

The target of assay [44] is Neu5Ac(a2-8)Neu5Ac(a2-8)Neu5Ac. Put shortly:
as §1

The target in assay [45] is Neu5Ac(a2-6)Gal(b1-4)GlcNAc(b1-2)Man(a1-3)[Gal(b1-4)GlcNAc(b1-2)Man(a1-6)]Man(b1-4)GlcNAc(b1-4)GlcNAc. The essentials: as §1
Assay [46] concerns the target Neu5Ac(a2-6)Gal(b1-4)GlcNAc(b1-2)Man(a1-6)[GlcNAc(b1-2)Man(a1-3)]Man(b1-4)GlcNAc(b1-4)GlcNAc. Put shortly: as §1
Assay [47] concerns the target Neu5Ac(a2-8)Neu5Ac(a2-8)Neu5Ac(a2-3)Gal(b1-4)Glc. Put shortly:
as §1

Assay [48] addresses Neu5Ac(a2-8)Neu5Ac(a2-8)Neu5Ac(a2-3)[GalNAc(b1-4)]Gal(b1-4)Glc. The essentials: as §1
Assay [49] concerns the target Neu5Gc(a2-3)Gal(b1-3)GlcNAc. The essentials:
as §1

B1: EcCDA (Encephalitazoon cuniculi), Q8SU65 (protein)
chain: MLLCLLYFTSSWCSGSDVPDVCTNSGMIAINFVDGPVRGVTDRILNTLDELGVKATFSFTVNQKAVGNVGQLYRRAVEEGHNVALRVDPSMDEGYQCLSQDALENNVDREIDTIDGLSGTEIRYAAVPICNGQVNSEMYNILTERGVLPVGYTFCPYDYDDPVGEFESMIEGSDPKHHSFIILMHDGQEADTSRLENMVKIGKDKGYRFVNMDECLQGYKGAPGDPELSLRGKGVESIGKGFLPFFLMMLVRLL
Consider B1, for which the “glycan array binding signal (z-score)” value in [1] was 2.96; in assay [2], -0.055; in [3], 3.02; in [4] it was -0.337; in [5], -0.363; in assay [6] it was -0.234. The “glycan array binding signal (z-score)” value was -0.1 in assay [7]; 0.115 in assay [8]; 0.022 in assay [9]; 5.58 in assay [10]; 1.6 in [11]; -0.289 in [12]. The “glycan array binding signal (z-score)” value is -0.2 in assay [13]; -0.34 in assay [14]; -0.476 in [15]; -0.318 in [16]; -0.322 in [17]; -0.284 in [18]. The “glycan array binding signal (z-score)” value in assay [19] stood at 0.071; in [20], 4.58.

B2: Sialidase (Vibrio cholerae), P37060 (protein)
chain: GAMALFDYNATGDTEFDSPAKQGWMQDNTNNGSGVLTNADGMPAWLVQGIGGRAQWTYSLSTNQHAQASSFGWRMTTEMKVLSGGMITNYYANGTQRVLPIISLDSSGNLVVEFEGQTGRTVLATGTAATEYHKFELVFLPGSNPSASFYFDGKLIRDNIQPTASKQNMIVWGNGSSNTDGVAAYRDIKFEIQGDALNGSMALFDYNATGDTEFDSPAKQGWMQDNTNNGSGVLTNADGMPAWLVQGIGGRAQWTYSLSTNQHAQASSFGWRMTTEMKVLSGGMITNYYANGTQRVLPIISLDSSGNLVVEFEGQTGRTVLATGTAATEYHKFELVFLPGSNPSASFYFDGKLIRDNIQPTASKQNMIVWGNGSSNTDGVAAYRDIKFEIQGDLQALGMALFDYNATGDTEFDSPAKQGWMQDNTNNGSGVLTNADGMPAWLVQGIGGRAQWTYSLSTNQHAQASSFGWRMTTEMKVLSGGMITNYYANGTQRVLPIISLDSSGNLVVEFEGQTGRTVLATGTAATEYHKFELVFLPGSNPSASFYFDGKLIRDNIQPTASKQNMIVWGNGSSNTDGVAAYRDIKFEIQGD
As to B2, the “glycan array binding signal (z-score)” value in assay [1] is -0.115; in [21], -0.622; in assay [22], -0.6; in assay [23] it was -0.472; in assay [24], -0.469; in assay [6] it was 0.396. Moreover, the “glycan array binding signal (z-score)” value in assay [25] is -0.474; in assay [26], -0.364; in [8], -0.567; in assay [27], -0.619; in [28] it was -0.622; in [29], -0.085. Moreover, the “glycan array binding signal (z-score)” value in [30] is -0.574; in [31], -0.267; in [32], 0.631; in assay [33], -0.605; in assay [34], -0.286; in assay [35] it was 0.193. In addition, the “glycan array binding signal (z-score)” value was -0.644 in assay [36]; -0.275 in assay [15]; 5.53 in [37]; 2.8 in [16]; 6.62 in assay [38]; 4.64 in [39]. The “glycan array binding signal (z-score)” value in assay [18] was 2.73; in assay [40], 0.955; in assay [41], 6.38; in assay [42], 1.84; in assay [43], -0.257; in assay [44], 0.113.

B3: SspB (Streptococcus gordonii), P16952 (protein)
chain: MKNKKEVYGFRKSKVAKTLCGAVLGTALIAFADKAVFADEVTETTSTSTVEVATTGNPATNLPEAQGEMSQVAKESQAKAGSKESALPVEVSSADLDKAVADAKSAGVKVVQDETKDKGTATTATDNAQKQDEIKSDYAKQAEEIKTTTEAYKKEVAAHQAETDKINAENKAADDKYQKDLKSHQEEVEKINTANATAKAEYEAKLAQYQKDLATVKKANEDSQQDYQNKLSAYQTELARVQKANAEAKEAYEKAVKENTAKNEALKVENEAIKQRNETAKATYEAAMKQYEADLAAIKKANEDNDADYQAKLAAYQTELARVQKANAEAKEAYDKAVKENTAKNTAIQAENEAIKQRNETAKATYDAAVKKYEADLAAVKQANATNEADYQAKLAAYQTELARVQKANADAKATYEKAVEDNKAKNAAIKAENEEIKQRNAVAKTDYEAKLAKYEADLAKYKKEFAAYTAALAEAESKKKQDGYLSEPRSQSLNFKSEPNAIRTIDSSVHQYGQQELDALVKSWGISPTNPDRKKSRAYSYFNAINSNNTYAKLVLEKDKPVDVTYTGLKNSSFNGKKISKVVYTYTLKETGFNDGTKMTMFASSDPTVTAWYNDYFTSTNINVKVKFYDEEGQLMNLTGGLVNFSSLNRGNGSGAIDKDAIESVRNFNGRYIPISGSSIKIHENNSAYADSSNAEKSLGARWNTSEWDTTSSPNNWYGAIVGEITQSEISFNMASSKSGNIWFAFNSNINAIGVPTKPVAPTAPTQPMYETEKPLEPAPVAPSYENEPTPPVKTPDQPEPSKPEEPTYETEKPLEPAPVAPSYENEPTPPVKTPDQPEPSKPEEPNYETEKPLEPAPVAPSYENEPTPPVKIPDQPEPSKPEEPTYDPLPTPPLAPTPKQLPTPPVVPTVHFHYSSLLAQPQINKEIKNEDGVDIDRTLVAKQSIVKFELKTEALTAGRPKTTSFVLVDPLPTGYKFDLDATKAASTGFDTTYDEASHTVTFKATDETLATYNADLTKPVETLHPTVVGRVLNDGATYTNNFTLTVNDAYGIKSNVVRVTTPGKPNDPDNPNNNYIKPTKVNKNKEGLNIDGKEVLAGSTNYYELTWDLDQYKGDKSSKEAIQNGFYYVDDYPEEALDVRPDLVKVADEKGNQVSGVSVQQYDSLEAAPKKVQDLLKKANITVKGAFQLFSADNPEEFYKQYVATGTSLVITDPMTVKSEFGKTGGKYENKAYQIDFGNGYATEVVVNNVPKITPKKDVTVSLDPTSENLDGQTVQLYQTFNYRLIGGLIPQNHSEELEDYSFVDDYDQAGDQYTGNYKTFSSLNLTMKDGSVIKAGTDLTSQTTAETDATNGIVTVRFKEDFLQKISLDSPFQAETYLQMRRIAIGTFENTYVNTVNKVAYASNTVRTTTPIPRTPDKPTPIPTPKPKDPDKPETPKEPKVPSPKVEDPSAPIPVSVGKELTTLPKTGTNDATYMPYLGLAALVGFLGLGLAKRKED
Consider B3, for which the “glycan array binding signal (z-score)” value in assay [45] amounted to 3.2; in assay [42], 1.36; in assay [46], 0.081; in assay [47], 2.25; in assay [48], 2.4; in [49], 0.179.
